This note sets out measurements from PubChem BioAssay (Tox21).

Results filed as inconclusive are left out. More than one record can exist for a structure, and the calls need not agree. Activity calls are given as the source filed them. Unless noted, calls come from the whole dose curve; as a rule, active = well fitted curve in the direction sought with a large enough effect in the repeat runs; inconclusive = weak or mixed curves; inactive = no such curve, though single readings can be large; an effect the other way counts as inactive or inconclusive.

Experiment [1] in a line: qHTS assay to identify small molecule agonists of the estrogen receptor alpha (ER-alpha) signaling pathway in the presence of an antagonist - cell viability counter screen (AID 1259386).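 Note: series mostly up to about 92 µM; cells exposed to compounds for 22 h at 37 °C before the viability read; nearly all actives have a fitted effect of over 30% in size.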 The essentials: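 The test measures whether compounds kill ER-alpha reporter cells (VM7Luc4E2) under antagonist co-treatment (ICI-182,780, 10.0nM). Fluorescence from CellTiter-Fluor is read after a 22hr exposure.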

A short description of experiment [2]: qHTS assay to identify small molecule antagonists of the progesterone receptor (PR) signaling pathway - cell viability counter screen (AID 1346798). Note: series mostly up to about 92 µM; nearly all actives have a fitted effect of over 50% in size. In a few lines: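 Cytotoxicity read as CellTiter-Glo luminescence (30 min, room temperature) in the same wells as the beta-lactamase readout. HEK293T PR-UAS-bla cells in charcoal-stripped 2% FBS received compound and R5020, then 16 h at 37C, 5% CO2.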

Experiment [3] is described as follows: qHTS assay to identify small molecule agonists of the progesterone receptor (PR) signaling pathway - cell viability counter screen (AID 1346799; calls by dose curve; note: nearly all actives have a fitted effect of over 45% in size). In a few lines:
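Cytotoxicity measured by CellTiter-Glo luminescence (30 min, RT) in the same wells as the PR beta-lactamase agonist read. Those HEK293T cells had 16 h compound treatment at 37 C in 2% charcoal-stripped FBS medium.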

Experiment [4] can be described thus: qHTS assay to identify small molecule antagonists of the TGF-beta/Smad signaling pathway - cell viability counter screen (AID 1346824). Note: nearly all actives have a fitted effect of over 50% in size. The essentials:
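Cytotoxicity counter-screen run in the same wells as the beta-lactamase Smad reporter read: CellTiter-Glo luminescence after 30 min at room temperature. HEK 293T SBE-bla cells had 5 hr compound exposure at 37 C with TGF-beta1 (0.25 ng/mL stock).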

The nature of experiment [5]: qHTS assay to identify small molecule agonists of the TGF-beta/Smad signaling pathway - cell viability counter screen (AID 1346829). Note: top concentration of the series differs between compounds; nearly all actives have a fitted effect of over 45% in size. The essentials: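 In parallel with the Smad reporter read, viability of HEK 293T cells stably carrying SBE-bla is quantified by ATP luminescence following 5 hr compound treatment.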
A short description of experiment [6]: qHTS assay to identify small molecule agonists of the TGF-beta/Smad signaling pathway (AID 1346859; active = well fitted activation curve with a large enough effect in the signal ratio in the repeat runs, not every such curve was filed as active; the % refers to the signal ratio; note: series mostly up to about 77 µM). In a few lines:
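Fluorescence (ex 405 nm; em 460 and 530 nm) was read 2 h after LiveBLAzer FRET substrate at RT. The preceding compound treatment of overnight-plated SBE-bla HEK293T cells lasted 5 h at 37 C.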

For experiment [7], the target named is Thyrotropin-releasing hormone receptor (Homo sapiens) (UniProt P34981). The experiment is described as follows: qHTS assay to identify small molecule antagonists of the thyrotropin-releasing hormone receptor (TRHR) signaling pathway (AID 1346877; active = well fitted inhibition curve with a large enough effect in the repeat runs, not every such curve was filed as active; note: series mostly up to about 51 µM). The essentials:
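Overnight-plated (18 h, 37 °C) HEK293 cells expressing TRHR were dye-loaded 2 h, treated with compound, then stimulated with TRH at 1 nM final. Fluorescence intensity was captured every second for 3 min.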

Experiment [8] has the same target. The experiment is described as follows: qHTS assay to identify small molecule agonists of the thyrotropin-releasing hormone receptor (TRHR) signaling pathway (AID 1346891; calls by dose curve; note: series mostly up to about 58 µM). In a few lines:
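Agonist-mode intracellular calcium readout: kinetic fluorescence over 3 min at 1 s intervals after compound addition to TRHR-HEK293 cells (18 h seeded, 2 h dye-loaded at 37 C). Fifteen concentrations, triplicates.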

A short description of experiment [9]: Human pregnane X receptor (PXR) small molecule agonists, qHTS cell viability counter screen (AID 1346977). Note: nearly all actives have a fitted effect of over 50% in size. Note: potency is the fitted concentration of half-maximal effect. In a few lines: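 Same-well viability read: CellTiter-Fluor added after 23 hr compound exposure, fluorescence measured 1 hr later. Cells were PXR-Luc HepG2 seeded at 2,000/well in 5% charcoal-stripped FBS medium, rested 5 hr before dosing at 37 C.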
A short description of experiment [10]: Caspase-3/7 induction in HepG2 cells by small molecules, qHTS assay (AID 1346978). Note: nearly all actives have a fitted effect of over 15% in size. The essentials:
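Caspase-3/7 induction was measured by Caspase-Glo 3/7 luminescence (30 min, room temperature) after a 17 hr compound exposure of wild-type HepG2 cells seeded at 2,000 per well and pre-incubated 5 hr.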

Experiment [11] can be described thus: Caspase-3/7 induction in CHO-K1 cells by small molecules, qHTS cell viability counter screen (AID 1346979). Note: nearly all actives have a fitted effect of over 35% in size. Note: potency is the fitted concentration of half-maximal effect. The essentials: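 Cytotoxicity counter screen: CellTiter-Fluor added to compound-treated wild-type CHO-K1 cells at 16 h (37C, 5% CO2), fluorescence measured 1 h later; same wells as caspase-3/7 measurement.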
The nature of experiment [12]: Caspase-3/7 induction in CHO-K1 cells by small molecules, qHTS assay (AID 1346980). Note: nearly all actives have a fitted effect of over 15% in size. In a few lines: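 Luminescent Caspase-Glo 3/7 read (30min, room temperature) quantified apoptosis induction. Cells were wild-type CHO-K1, treated with compound for 17hr at 37 C and 5% CO2.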
Experiment [13] in a line: Caspase-3/7 induction in HepG2 cells by small molecules, qHTS cell viability counter screen (AID 1346981). Note: nearly all actives have a fitted effect of over 30% in size. Note: potency is the fitted concentration of half-maximal effect. The essentials: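 Treatment of HepG2 cells with DMSO-delivered compounds ran 16 hr at 37 C following a 5-hr pre-incubation of 2,000 cells/well. CellTiter-Fluor fluorescence, read after 1 hr, served as the viability measure in a qHTS format.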
For experiment [14], the target named is Nuclear receptor subfamily 1 group I member 2 (Homo sapiens) (UniProt O75469). Put plainly: Human pregnane X receptor (PXR) small molecule agonists, qHTS assay (AID 1346982). Note: nearly all actives have a fitted effect of over 35% in size. Note: potency is the fitted concentration of half-maximal effect. In a few lines:
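Stable HepG2 line reporting PXR-mediated CYP3A4 expression via luciferase. Treatment: 24 hr with compounds in DMSO at 37 C. Detection: ONE-Glo luminescence.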

Experiment [15] deals with Nuclear receptor subfamily 1 group I member 2 (Rattus norvegicus) (UniProt Q9R1A7). The experiment is described as follows: Rat pregnane X receptor (rPXR) activation by small molecules, qHTS assay (AID 1346983). Note: nearly all actives have a fitted effect of over 20% in size. The following applies: rPXR luciferase reporter cells, One-Glo luminescence, 24 h; stronger effect = higher value. In a few lines: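 Luminescent readout (One-Glo luciferase, 30 min room temperature) followed 24 hr compound treatment at 37 C of rPXR cells plated 2,000 per well and preincubated 5hr; qHTS format with compounds delivered in DMSO.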

For experiment [16], the target named is Nuclear receptor subfamily 1 group I member 2 (Homo sapiens) (UniProt O75469). Put plainly: Human pregnane X receptor (PXR) activation by small molecules, qHTS assay (AID 1346985). Note: nearly all actives have a fitted effect of over 40% in size. The essentials:
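DPX-2 cells (HepG2 co-transfected with a PXR response element and a CYP3A4-promoter luciferase construct) were seeded at 2,000 per well, rested 5 hr at 37C, then exposed to DMSO-dissolved compounds for 24 hr. Activation was read as luciferase luminescence.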

The target of experiment [17] is Cytochrome P450 2D6 (Homo sapiens) (UniProt P10635). Put plainly: Cytochrome P450 Family 2 Subfamily D Member 6 (CYP2D6) small molecule antagonists: luciferase reporter qHTS assay (AID 1671196). Note: nearly all actives have a fitted effect of over 50% in size. Note: potency is the fitted concentration of half-maximal effect. In a few lines:
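Chemicals tested for interference with CYP2D6 activity; proluciferin substrate, NADPH regeneration, 1 h at room temperature, luminescent detection.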

In experiment [18] the target is Progesterone receptor (Homo sapiens) (UniProt P06401). The experiment is described as follows: qHTS assay to identify small molecule antagonists of the progesterone receptor (PR) signaling pathway (AID 1346795; active = well fitted inhibition curve with a large enough effect in the signal ratio in the repeat runs, not every such curve was filed as active; the % refers to the signal ratio). The essentials: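 Antagonist mode with agonist R5020 at 1 nM final and 16 hr incubation at 37C. Reporter was beta-lactamase driven by UAS in HEK293T (PR-UAS-bla), 2% charcoal-stripped serum; signal from LiveBLAzer FRET substrate, 2 hr at room temperature.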
% is set by controls: 0 for no effect and ±100 for the full control effect.

Nuclear receptor subfamily 1 group I member 2 (Rattus norvegicus), sequence (Q9R1A7 whole entry, looked up): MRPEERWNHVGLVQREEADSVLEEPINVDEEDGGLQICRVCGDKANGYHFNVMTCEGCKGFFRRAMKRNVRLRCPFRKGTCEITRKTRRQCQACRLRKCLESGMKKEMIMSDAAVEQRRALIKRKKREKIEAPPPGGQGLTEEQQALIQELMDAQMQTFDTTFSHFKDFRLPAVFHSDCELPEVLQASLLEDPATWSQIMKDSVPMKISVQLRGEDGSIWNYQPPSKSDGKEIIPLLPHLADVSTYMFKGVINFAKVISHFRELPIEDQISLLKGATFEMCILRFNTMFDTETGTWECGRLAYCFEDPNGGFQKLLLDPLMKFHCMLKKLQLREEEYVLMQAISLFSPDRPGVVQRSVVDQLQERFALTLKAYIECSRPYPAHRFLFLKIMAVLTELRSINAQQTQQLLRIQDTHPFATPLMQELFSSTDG
Progesterone receptor (Homo sapiens), sequence (P06401 whole entry, looked up): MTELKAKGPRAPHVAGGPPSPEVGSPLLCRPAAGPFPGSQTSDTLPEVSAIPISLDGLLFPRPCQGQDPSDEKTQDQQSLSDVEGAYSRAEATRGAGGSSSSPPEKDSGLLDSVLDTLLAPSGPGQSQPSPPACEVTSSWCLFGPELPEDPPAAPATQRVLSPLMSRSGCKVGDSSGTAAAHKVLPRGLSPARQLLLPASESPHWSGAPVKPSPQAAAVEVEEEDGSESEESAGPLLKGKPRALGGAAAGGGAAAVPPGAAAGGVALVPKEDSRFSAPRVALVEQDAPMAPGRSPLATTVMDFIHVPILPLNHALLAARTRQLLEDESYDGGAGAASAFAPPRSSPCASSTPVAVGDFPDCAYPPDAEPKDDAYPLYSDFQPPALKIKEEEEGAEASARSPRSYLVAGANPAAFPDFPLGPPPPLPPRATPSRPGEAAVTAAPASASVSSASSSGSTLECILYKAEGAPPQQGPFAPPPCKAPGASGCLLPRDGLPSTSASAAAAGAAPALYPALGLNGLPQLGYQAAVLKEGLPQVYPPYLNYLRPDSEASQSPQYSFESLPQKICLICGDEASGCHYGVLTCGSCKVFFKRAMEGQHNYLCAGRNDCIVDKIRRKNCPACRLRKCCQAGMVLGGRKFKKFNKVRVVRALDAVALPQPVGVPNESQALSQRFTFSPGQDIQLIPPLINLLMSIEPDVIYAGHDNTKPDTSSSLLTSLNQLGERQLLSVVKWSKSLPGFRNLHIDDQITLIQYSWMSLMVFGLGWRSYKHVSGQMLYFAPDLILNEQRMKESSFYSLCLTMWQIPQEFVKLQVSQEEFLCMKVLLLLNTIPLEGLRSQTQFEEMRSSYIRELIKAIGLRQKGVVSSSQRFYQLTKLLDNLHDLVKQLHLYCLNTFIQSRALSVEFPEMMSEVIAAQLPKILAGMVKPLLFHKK
Nuclear receptor subfamily 1 group I member 2 (Homo sapiens), sequence (O75469 whole entry, looked up): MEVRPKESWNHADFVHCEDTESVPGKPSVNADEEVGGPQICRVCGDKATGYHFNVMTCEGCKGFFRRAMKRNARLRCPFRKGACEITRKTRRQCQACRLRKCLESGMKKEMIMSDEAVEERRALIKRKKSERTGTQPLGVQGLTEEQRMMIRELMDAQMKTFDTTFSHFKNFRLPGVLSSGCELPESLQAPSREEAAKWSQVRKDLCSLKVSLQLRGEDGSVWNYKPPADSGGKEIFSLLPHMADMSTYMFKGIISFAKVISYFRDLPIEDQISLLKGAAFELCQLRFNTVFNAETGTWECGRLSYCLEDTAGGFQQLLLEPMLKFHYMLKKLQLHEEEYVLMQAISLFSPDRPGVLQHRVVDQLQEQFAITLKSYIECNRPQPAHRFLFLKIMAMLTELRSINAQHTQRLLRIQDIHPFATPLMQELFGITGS
Thyrotropin-releasing hormone receptor (Homo sapiens), sequence (P34981 whole entry, looked up): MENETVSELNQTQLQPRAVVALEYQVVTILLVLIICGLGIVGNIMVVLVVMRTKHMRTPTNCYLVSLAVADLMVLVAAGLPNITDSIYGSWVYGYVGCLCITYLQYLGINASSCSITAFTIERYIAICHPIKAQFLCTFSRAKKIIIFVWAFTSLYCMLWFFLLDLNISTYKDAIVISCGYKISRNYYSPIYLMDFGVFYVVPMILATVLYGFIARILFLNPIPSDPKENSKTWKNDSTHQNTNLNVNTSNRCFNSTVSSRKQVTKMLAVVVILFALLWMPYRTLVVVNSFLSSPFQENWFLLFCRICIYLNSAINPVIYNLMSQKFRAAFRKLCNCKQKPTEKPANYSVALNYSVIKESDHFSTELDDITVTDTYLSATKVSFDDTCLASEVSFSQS
Cytochrome P450 2D6 (Homo sapiens), sequence (P10635 whole entry, looked up): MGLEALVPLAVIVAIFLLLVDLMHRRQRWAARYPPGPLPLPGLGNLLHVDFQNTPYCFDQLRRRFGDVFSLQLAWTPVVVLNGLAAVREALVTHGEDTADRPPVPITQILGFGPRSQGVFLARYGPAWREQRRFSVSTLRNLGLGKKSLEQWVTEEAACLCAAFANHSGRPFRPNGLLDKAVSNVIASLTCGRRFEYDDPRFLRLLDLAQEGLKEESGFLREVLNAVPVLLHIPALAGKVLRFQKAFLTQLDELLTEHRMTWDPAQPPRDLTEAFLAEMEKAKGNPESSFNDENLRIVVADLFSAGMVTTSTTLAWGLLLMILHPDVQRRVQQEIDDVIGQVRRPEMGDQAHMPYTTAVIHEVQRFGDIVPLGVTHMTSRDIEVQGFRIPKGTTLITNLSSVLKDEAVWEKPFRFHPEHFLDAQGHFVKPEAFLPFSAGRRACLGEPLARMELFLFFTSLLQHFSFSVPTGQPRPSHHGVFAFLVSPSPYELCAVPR

For `COc1ccc2c(c1)c(CC(=O)OC/C=C(\C)CC/C=C(\C)CCC=C(C)C)c(C)n2C(=O)c1ccc(Cl)cc1`, the Potency entry in experiment [1], in [2], in experiment [3], in experiment [4], in experiment [5] and in [6] was “inactive” throughout. Besides, the Potency result in experiment [7], in experiment [9], in [10], in [11], in experiment [12] and in experiment [13] was “inactive” in each case. Besides, the result in experiment [8] was inactive.

Consider `CC[N+](CC)(CC)CCOc1ccc(/C=C/c2ccccc2)cc1`, for which the Potency entry in experiment [1], in experiment [2], in [4], in experiment [5], in [6] and in experiment [7] was “inactive” each time. Besides, the Potency entry in experiment [9], in experiment [10], in experiment [11], in experiment [13], in experiment [14] and in experiment [16] was “inactive” in each case. Moreover, the result in experiment [8] was inactive. In addition, the max activation in experiment [15] is -2.42% (inactive). Moreover, the Potency in experiment [17] was 15.5 µM (active).

As to `O=C1CCCCCCCCCCCCCCCO1`, the Potency entry in experiment [1], in experiment [2], in [3], in experiment [4], in experiment [5] and in experiment [7] was “inactive” throughout. The Potency result in [11], in [12], in [13], in experiment [14] and in [17] was “inactive” in each case. Further, the call in experiment [8] was inactive.

With `CCc1cccc(CC)c1NC(=O)CN(CC(=O)O)CC(=O)O`, the Potency result in experiment [1], in experiment [18], in [2], in experiment [4], in experiment [5] and in experiment [7] was “inactive” each time. For the same compound, the Potency entry in [9], in experiment [10], in experiment [11], in experiment [12], in experiment [13] and in experiment [16] was “inactive” in each case. For the same compound, in experiment [17], the Potency result was “inactive”. For the same compound, in experiment [8], the compound was classed as inactive. Moreover, the max activation in experiment [15] was -4.1% (inactive).

On to `C=C(CC)C(=O)c1ccc(OCC(=O)O)c(Cl)c1Cl`, for which the Potency result in experiment [1], in experiment [2], in experiment [4], in experiment [5], in experiment [7] and in experiment [10] was “inactive” throughout. For the same compound, the Potency result in experiment [12] and in experiment [14] was “inactive” throughout. Moreover, in [8], the result was inactive. Moreover, the Potency in experiment [9] is 43 µM (active); in experiment [11], 68.1 µM (active) and inactive; in experiment [13], 30.4 µM (active); in experiment [17], 25 µM (active) and inactive.

With `CCCCCCOC(=O)C(C)CC` (stereo not drawn), the Potency result in experiment [1], in [18], in experiment [4], in experiment [5], in experiment [6] and in experiment [7] was “inactive” in each case. Further, the Potency entry in experiment [9], in experiment [10], in experiment [11], in experiment [13], in experiment [14] and in experiment [17] was “inactive” each time. Besides, in [8], the compound was called inactive.

Regarding `CC(C(=O)O)c1ccc2c(c1)[nH]c1ccc(Cl)cc12` (stereo not drawn), the Potency entry in experiment [1], in experiment [18], in experiment [2], in experiment [4], in experiment [5] and in [7] was “inactive” each time. Further, the Potency result in experiment [9], in experiment [10], in experiment [12], in [13], in experiment [14] and in [16] was “inactive” throughout. Further, the Potency entry in experiment [17] is “inactive”. In addition, the compound was called inactive in [8]. Further, in experiment [15], the max activation was -1.86% (inactive).

Turning to `CCC(C)n1ncn(-c2ccc(N3CCN(c4ccc(OC[C@H]5CO[C@](Cn6cncn6)(c6ccc(Cl)cc6Cl)O5)cc4)CC3)cc2)c1=O` (stereo partly drawn), the Potency entry in experiment [1], in experiment [18], in experiment [4], in [5], in experiment [6] and in [7] was “inactive” throughout. The Potency result in experiment [10], in experiment [13] and in experiment [17] was “inactive” each time. In experiment [8], the call was inactive. Moreover, the values for the Potency in experiment [11] and in experiment [14] were 5.96 µM (active) and 2.98 µM (active), respectively.
